# Screens deposited in PubChem BioAssay by The Scripps Research Institute Molecular Screening Center.
# ADAM17 inh: inhibits human ADAM17; 0.83% of 370,000 active; inhibition, % at 6.95 µM; recombinant ADAM17, EDANS/DABCYL FRET peptide cleavage; P78536;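 active means inhibition above the mean of compounds lying between control limits plus 3 SD, set per campaign, cut at about 8.5% in these data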;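 further: 0% = DMSO-only wells as the low control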
# PLC-gamma1 inh: inhibitors of human phospholipase C gamma1; inhibition, % at 12.2 µM; AID 720700; purified PLC-gamma1, fluorogenic substrate, fluorescence; 0.84% of 370,000 active; P19174; in the data active means inhibition above about 9.5%
# KLK7 zymogen act: activators of human kallikrein-7 zymogen | 0.9% of 370,000 active | activation, % at 7 µM | P49862 | purified proKLK7, EDANS-DABCYL substrate fluorescence; 100% is mature enzyme control, 0% vehicle;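 active means activation above the mean of all tested compounds plus 3 SD, computed per campaign excluding outliers beyond control limits, cut at about 13% in these data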
# PLCb3 inh: inhibitors of human phospholipase C beta3; Q01970; Purified PLC-beta3, fluorogenic substrate, fluorescence; inhibition, % at 12.2 µM; 0.18% of 370,000 active; AID 720704; in the data active means inhibition above about 11%;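 further: 0% = median of compound wells on plate and 100% = full blocker control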
# ADAM10 inh: inhibitors of human ADAM10 | inhibition, % at 7 µM | O14672 | AID 720582 | 0.62% of 370,000 active | recombinant ADAM10, EDANS/DABCYL FRET peptide cleavage, 3 h;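 active means inhibition above a per-campaign cutoff equal to the mean of compounds falling between control-based bounds plus 3 SD, cut at about 20% in these data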;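 further: 0% = DMSO wells while the 100% control is not disclosed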
# proKLK7 act conf: proKLK7 activation, confirmation. shares compounds with KLK7 zymogen act. purified proKLK7, EDANS-DABCYL substrate fluorescence; scaled: vehicle 0, mature enzyme 100. activation, % at 7 µM. 68% of 3,200 active. AID 686949;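 active means activation, as change over the incubation, above the mean of all tested compounds plus 3 SD, cut at about 13% in these data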
# EDANS-DABCYL int: counter-screen for kallikrein-7 activators: EDANS-DABCYL optical interference. shares compounds with KLK7 zymogen act. EDANS-DABCYL substrate fluorescence interference, no enzyme, 4 h; solvent 0%, active enzyme control 100%. activation, % at 7 µM. 80% of 3,200 active;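 active means activation above the all-compound mean plus 3 SD, ignoring values outside control-based bounds, cut at about 4.8% in these data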;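 further: value is the 4 h activation minus the activation read at time zero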
# EDANS interf: optically interferes with EDANS-DABCYL fluorescence, kallikrein-7 activator counter-screen; shares compounds with KLK7 zymogen act; EDANS-DABCYL peptide fluorescence interference, no enzyme; EC50, µM; 20% of 250 active;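 active means compounds that raise the fluorescence signal in this interference counterscreen, with EC50 at or below 10 µM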;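 further: intact quenched peptide substrate alone read at 355 nm excitation and 520 nm emission; signal is fluorescence gain from T0 to T4 after four hours at room temperature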
# * hit, by the source's call; i = inactive; / = no result shown. An excerpt weighted towards active compounds, which were near 2.9% of everything screened.
SMILES,ADAM17 inh,PLC-gamma1 inh,KLK7 zymogen act,PLCb3 inh,ADAM10 inh,proKLK7 act conf,EDANS-DABCYL int,others
CCOC(=O)Cc1c(C)c2c(O)cc(O)cc2oc1=O,i,i,76*,i,i,62*,64*,
CN(Cc1ccccc1)C(=O)OCc1cn(Cc2ccccc2C(F)(F)F)nn1,2,0,0,-2,5,/,/,
COc1cc2c(cc1OC)CN(Cc1cc(=O)oc3cc(C)c(Cl)cc13)CC2,-31,-146,15*,-146,-90,-8,-6,
C=C(C)Cn1c2ccc(NC(=O)NCCc3ccccc3)cc2c(=O)n1C,i,-498,27*,i,i,8,20*,
Nc1ccc2nc(C3CCCCC3)[nH]c2c1,-4,-8,0,-6,-9,/,/,
COc1ccccc1NS(=O)(=O)c1ccc(-c2cnc(C3CC3)o2)cc1,-1,-3,1,-10,3,/,/,
c1ccc(Nc2c(-c3ccco3)nc3ccccn23)cc1,-436,i,16*,i,i,68*,72*,
COc1ccc(C(=O)Nc2cc(Cl)ccc2-n2cncn2)c(OC)c1OC,-1,-2,0,-2,-6,/,/,
CC(=O)/C=C(\C)Nc1ccc(-c2cnc(-c3ccccc3)o2)cc1,i,i,57*,i,i,63*,64*,
COCC(=O)Nc1ccc([N+](=O)[O-])cc1OC,0,2,0,3,-1,/,/,
COC(=O)c1cc(N=CC2=C(O)CC(C)(C)CC2=O)cc(C(=O)OC)c1,-91,-78,25*,-104,-314,47*,45*,
CCOC(=O)C1(Cc2ccccc2)CCCN(S(=O)(=O)N(C)C)C1 (stereo not drawn),-1,0,0,-4,6,/,/,
COc1ccc(CCn2c(=N)c(C(=O)NCC3CCCO3)cc3c(=O)n4cccc(C)c4nc32)cc1 (stereo not drawn),-30,-32,0,-63,-110,/,/,
Cc1cccc(C)c1NC(=O)C1(C)CN(S(C)(=O)=O)CC(=O)N1Cc1ccco1 (stereo not drawn),-3,-1,1,1,-5,/,/,
O=C(Nc1ccc2nc(-c3ccccn3)c(-c3ccccn3)nc2c1)N1CCOCC1,-148,i,36*,i,-435,70*,66*,
C=CCN(CC#Cc1cccnc1)Cc1ccc(OC)cc1OC,-3,-2,0,-2,-9,/,/,
O=C(Oc1cc2oc(=O)c3c(c2cc1Cl)CCCC3)c1ccco1,i,i,55*,i,i,397*,406*,
O=C(Nc1ccc2nc3ccccc3nc2c1)c1ccccc1,-22,i,35*,i,-71,32*,21*,EDANS interf=>69
CC(C)Cn1c(N)c(C(=O)COC(=O)c2ccncc2)c(=O)n(C)c1=O,-1,-3,0,0,-1,/,/,
COC(=O)[C@]12C[C@H](CC(=O)N3CCCC3)C(=O)N(CCC3=CCCCC3)C1=C[C@H](C(C)C)O[C@@H]2C1CC1,-2,4,-1,-5,-8,/,/,
COCCCOc1cc(NCc2ccccc2)c2ncn(C(C)C)c2c1,5,5,1,7,4,/,/,
O=C(NCCOc1cccnc1)C1CCC(=O)N(Cc2ccccc2F)C1 (stereo not drawn),-3,0,0,-4,-7,/,/,
C1=C(c2ccccc2)Nc2ncnn2C1c1ccccc1 (stereo not drawn),-32,i,7,i,-108,/,/,
CCOc1ccc(CCNC(=O)COC(=O)c2cccnc2OCC)cc1OCC,-5,2,0,-1,-2,/,/,
COc1ccc(C2(C)NC(=O)N(CC(=O)Nc3ccc(S(=O)(=O)N4CCCC4)cc3)C2=O)cc1 (stereo not drawn),-2,0,1,-10,1,/,/,
SMILES,ADAM17 inh,PLC-gamma1 inh,KLK7 zymogen act,PLCb3 inh,ADAM10 inh,proKLK7 act conf,EDANS-DABCYL int,others
O=C(c1cc2c(ccc3ccccc32)oc1=O)N1CCCC1,i,i,24*,i,i,49*,53*,
COc1ccc([C@H]2OC(=O)C[C@H]2C(=O)N2CCN(C(=O)C3CCCO3)CC2)cc1OC (stereo partly drawn),-4,2,-1,1,-7,/,/,
COc1ccc(-c2cc3ccc(O)cc3oc2=O)cc1OC,i,i,42*,i,i,71*,71*,
CC(=O)Nc1cccc(C(=O)Oc2cccc(C)c2)c1O,-12,-8,40*,-17,-43,48*,51*,
O=C1Nc2ccc(S(=O)(=O)N3CCOCC3)c3cccc1c23,-212,i,35*,i,i,58*,57*,
Cc1ccc(NC(=O)C2=CC(c3cccs3)=NS(=O)(=O)N2C)cc1,-4,2,18*,-5,-6,22*,13*,EDANS interf=i
CCOC(=O)NN1C(=O)c2ccccc2NC1c1cccnc1 (stereo not drawn),-160,-202,9,-263,-474,/,/,
Cc1ccccc1N(CC(=O)NC1CCCC1)C(=O)C1(C)CC(=O)N=C2C=CC(Cl)=CN21 (stereo not drawn),i,-328,16*,-458,i,33*,39*,
CSc1nc2nc(Cl)c(Cl)nc2[nH]1,i,-429,26*,i,i,45*,46*,
Cc1noc(C)c1S(=O)(=O)N(C)C[C@H]1OCc2cn(nn2)CCCC(=O)N([C@@H](C)CO)C[C@@H]1C,-5,1,0,-2,-8,/,/,
CS(=O)(=O)NN1C(=O)c2ccccc2NC1c1ccccc1F (stereo not drawn),-213,-349,35*,-470,i,4,8.2*,
CC1CCC2(CCC(=O)N2CCCOC(=O)NC(C)(C)C)CC1 (stereo not drawn),-4,2,0,-3,-11,/,/,
CCCC(C)(C)NC(=O)CCCCC(=O)NC(C)(C)CCC,-4,1,0,1,-4,/,/,
Cn1c(SCC(=O)Nc2ccccc2-c2ccccc2)nnc1-c1ccccc1,1,2,0,0,-10,/,/,
COc1ccc(N2C(=O)c3ccccc3C2O)cc1 (stereo not drawn),-3,-6,0,-5,5,/,/,
C[C@@H]1C(c2ccccc2)=NN(c2ccccc2)[C@H]1C(=O)N1CCOC1=O,-48,-137,243*,-182,-160,223*,217*,
O=c1c2ccccc2oc2cc(NCCCn3ccnc3)ccc12,i,i,63*,i,i,66*,60*,
COc1ccc(C2Nc3ccccc3C(=O)N2NS(=O)(=O)c2ccccc2)c(OC)c1 (stereo not drawn),-91,-184,18*,-262,-218,35*,32*,
O=C(CN1C(=O)NC2(CCCCC2)C1=O)Oc1ccc2ccc(=O)oc2c1,i,i,127*,i,i,62*,65*,
O=C(CSc1nnc(-c2ccc(O)cc2)n1Cc1ccco1)c1cccs1,-1,-1,0,1,3,/,/,
